From PubChem BioAssay
Only a selection was taken, and hits are over-represented in it overall.
LmPK inh: qHTS Assay for Inhibitors of Leishmania Mexicana Pyruvate Kinase (LmPK). Q27686. purified LmPK, Kinase-Glo ATP luminescence, 1 h. Potency, µM (top dose mostly 57.5 µM), without a hit: top-dose activity change, negative = inhibition, most hits filed as inhibitors. actives 0.37% (n = 290,000). AID 1721, 2009; also: potency is read from the fitted curve at half-maximal effect; % is scaled to controls: 0 for no effect and ±100 for the full control effect
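qHTS format; LmPK 0.1 nM; substrates PEP 0.5 mM and ADP 0.1 mM. One-hour room-temperature incubation, then coupled luciferase luminescence; 0.5 nM enzyme wells mark activation.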
Shiga toxin inh: A qHTS for Small Molecule Inhibitors of Shiga Toxin | Vero cells, Shiga toxin protein synthesis inhibition reporter | inhibition, % at 38.7 µM | actives 9.2% (n = 290,000); in the data active = inhibition mostly above about 28%, no sharp cut-off; inactive = mostly below about 43%; also: 0% is about no effect
Sm TGR block: qHTS Assay for the Inhibitors of Schistosoma Mansoni Peroxiredoxins. Schistosoma mansoni thioredoxin glutathione reductase (TGR), Q962Y6. purified TGR, DTNB reduction, TNB absorbance 405 nm. Potency, µM (series often up to 114 µM), for inactives: at the highest dose activity change, negative = inhibition, most hits filed as inhibitors. actives 3% (n = 360,000). AID 485364, 2010; also: potency is read from the fitted curve at half-maximal effect; % is scaled to controls: 0 for no effect and ±100 for the full control effect; nearly all actives have a fitted effect of over 60% in size
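Kinetic colorimetric format: TGR-catalysed, NADPH-driven DTNB reduction monitored via TNB absorbance. Enzyme dispensed at 20 nM; compound exposure 15 min at room temperature before reaction start.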
TbPYK inhibitor: qHTS of Trypanosoma Brucei Inhibitors. pyruvate kinase (Trypanosoma brucei), Q57TT1. TbPYK enzyme, Kinase-Glo Plus ATP luminescence, 45 min. Potency, µM (titrated, usually from 76.8 µM), for inactives: at the top dose activity, negative = inhibition, hits mostly inhibitors. actives 0.12% (n = 410,000). AID 624173, 2012; also: potency is read from the fitted curve at half-maximal effect; % is scaled to controls: 0 for no effect and ±100 for the full control effect; nearly all actives have a fitted effect of over 50% in size
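ADP (130 uM final) triggers the TbPYK reaction after compound addition; incubation is 45 min at room temperature. Kinase-Glo Plus is then added and luminescence imaged. Normalized data are fitted to concentration-effect curves.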
Cycloheximide cs: Cycloheximide Counterscreen for Small Molecule Inhibitors of Shiga Toxin; max response, %; AID 2314, 2010; actives 12% (n = 300,000); cell reporter, cycloheximide protein synthesis inhibition counterscreen; in the data active = max response mostly above about 13%, no sharp cut-off; inactive = mostly below about 14%; also: read at 38.3 µM for the half of the compounds with a filed dose; 0% is about no effect
Giardia FBPA inh: qHTS Assay for Inhibitors of Fructose-1,6-bisphosphate Aldolase from Giardia Lamblia | A8B2U2 | purified Giardia FBPA | Potency, µM (highest dose often 59.6 µM), for inactives: at the top dose activity, negative = inhibition, most hits filed as inhibitors | actives 0.71% (n = 290,000); also: potency is read from the fitted curve at half-maximal effect; % is scaled to controls: 0 for no effect and ±100 for the full control effect; nearly all actives have a fitted effect of over 55% in size
Target sequence (A8B2U2 whole entry, looked up): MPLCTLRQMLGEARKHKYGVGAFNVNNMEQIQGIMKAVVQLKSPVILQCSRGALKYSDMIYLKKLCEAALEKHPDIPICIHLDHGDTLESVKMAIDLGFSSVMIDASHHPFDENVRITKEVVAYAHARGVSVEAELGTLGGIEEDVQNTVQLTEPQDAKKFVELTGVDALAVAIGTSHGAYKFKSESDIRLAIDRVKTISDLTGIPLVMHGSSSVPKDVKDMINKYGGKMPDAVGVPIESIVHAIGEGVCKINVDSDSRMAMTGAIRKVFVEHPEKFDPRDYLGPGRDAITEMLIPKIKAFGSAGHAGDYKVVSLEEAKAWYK
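40 nM FBPA preincubated 10 min at RT with compound (up to 57.5 uM final), then substrate plus GAPDH/TPI/NAD/arsenate coupling and diaphorase/resazurin added. Fluorescence read after 20 min at RT, 525/598 nm.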
Numbers without * were called inactive; [ ] = another dose, or the depositor's remark. Unless noted, calls follow the shape of the dose curve; as a rule, active = well fitted curve in the direction sought with a large enough effect; inconclusive = small, poorly fitted or top-dose-only effect, or another doubt; inactive = no such curve, though single readings can be large; an effect the other way counts as inactive or inconclusive.

How did CN(Cc1nccs1)C(=O)C1CCC(=O)N(CCc2cccc(F)c2)C1 (stereo not drawn) do in these assays?
LmPK inh: 0%; Shiga toxin inh: 31; Sm TGR block: -23%; TbPYK inhibitor: -7%; Cycloheximide cs: 2

Results for COc1ccc(-n2c(C)nn(CCOc3ccccc3)c2=O)cc1 ?
LmPK inh: -1%; Shiga toxin inh: 58*; Sm TGR block: -6%; TbPYK inhibitor: -3%; Cycloheximide cs: 28*; Giardia FBPA inh: 3%

How did Cc1cccc(C)c1OCc1cc(C(=O)N2CCC(c3ccncc3)CC2)no1 do in these assays?
LmPK inh: -6%; Shiga toxin inh: 58*; Sm TGR block: -21%; TbPYK inhibitor: 1%; Cycloheximide cs: 37*

Results for CC(=O)c1cc(C#N)c(SCc2ccccn2)nc1C ?
LmPK inh: 1%; Shiga toxin inh: 68*; Sm TGR block: 10%; TbPYK inhibitor: 3%; Cycloheximide cs: 47*; Giardia FBPA inh: -1%

How did C=CC(C)(C)c1c2c(c(O)c3c(=O)c4ccc(O)c(O)c4oc13)C=CC(C)(C)O2 do in these assays?
Giardia FBPA inh: -24%

What do the screens show for `COc1cccc(NC(=O)CSCc2cc(=O)c3ccc(C)c(C)c3[nH]2)c1`?
Sm TGR block: -3%; TbPYK inhibitor: -4%

What do the screens show for `O=C(NC1CCCCCCC1)c1cnccn1`?
LmPK inh: 10%; Shiga toxin inh: 26; Sm TGR block: 0%[11.4 µM]; TbPYK inhibitor: 0%; Cycloheximide cs: 8; Giardia FBPA inh: 0%

How did COc1ccc(NC(=O)C2Cc3ccccc3C(=O)O2)cc1 (stereo not drawn) do in these assays?
LmPK inh: 5%; Shiga toxin inh: 26; Sm TGR block: -1%; TbPYK inhibitor: 2%; Cycloheximide cs: 12*; Giardia FBPA inh: -7%

How did CSc1nc(N)nc(SC2C=CCCC2)c1C#N (stereo not drawn) do in these assays?
LmPK inh: -11%; Shiga toxin inh: 60; Sm TGR block: 3%; TbPYK inhibitor: 4%; Cycloheximide cs: 26*; Giardia FBPA inh: 0%

What do the screens show for `CCCCC(=O)N1CCN(c2nc3ccc(Cl)cc3s2)CC1`?
LmPK inh: -8%; Shiga toxin inh: 43*; Sm TGR block: -25%; TbPYK inhibitor: -8%; Cycloheximide cs: 45*

How did O=C(NNc1nc(-c2ccc(Cl)cc2)cs1)c1ccco1 do in these assays?
LmPK inh: 1%; Shiga toxin inh: 41*; Sm TGR block: -7%; TbPYK inhibitor: -9%; Cycloheximide cs: 39*; Giardia FBPA inh: 5%

What do the screens show for `CC(OC(=O)/C(C#N)=C/c1ccco1)C(=O)N(C)c1ccccc1` (stereo not drawn)?
TbPYK inhibitor: 3%

What do the screens show for `Cc1cc(-c2nc(-c3ccc(C(C)(C)C)cc3)no2)no1`?
LmPK inh: -5%; Shiga toxin inh: 53*; Sm TGR block: 11%; TbPYK inhibitor: -1%; Cycloheximide cs: 39*; Giardia FBPA inh: 0%

How did O=C(/C=C/c1ccncc1)c1ccc2c(c1)OCCO2 do in these assays?
LmPK inh: -16%; Shiga toxin inh: 27; Sm TGR block: 45µM*; TbPYK inhibitor: -6%; Cycloheximide cs: 20*; Giardia FBPA inh: 0%

What do the screens show for `COC(=O)CSc1nc(C)cc(N2CCOCC2)n1`?
LmPK inh: 1%; Shiga toxin inh: 53*; Sm TGR block: 2%; TbPYK inhibitor: 2%; Cycloheximide cs: 27; Giardia FBPA inh: 0%

How did COc1cccc(CNC(=O)C(NS(=O)(=O)c2ccc3c(c2)CCN3C(C)=O)C(C)C)c1 (stereo not drawn) do in these assays?
LmPK inh: 2%; Shiga toxin inh: 29; Sm TGR block: 0%; TbPYK inhibitor: 1%; Cycloheximide cs: 24*

What do the screens show for `Cc1ccc(OC(=O)c2ccc3c(=O)n4c(nc3c2)CCC4)cc1`?
Sm TGR block: 0%; TbPYK inhibitor: 1%

Results for COc1ccccc1-c1cc(C(=O)N2CCN(c3ccccc3)CC2)no1 ?
LmPK inh: -4%; Shiga toxin inh: 2; Sm TGR block: 4%; TbPYK inhibitor: 2%; Cycloheximide cs: -2; Giardia FBPA inh: 4%

Results for CCNC(=O)C(=O)N/N=C/c1cc([N+](=O)[O-])ccc1O ?
LmPK inh: -4%; Shiga toxin inh: -14; Sm TGR block: 8%; TbPYK inhibitor: -1%; Cycloheximide cs: 10; Giardia FBPA inh: -3%

Results for O=C1CC(N2CCN(c3nc4ccccc4s3)CC2)C(=O)N1c1ccc(F)cc1 (stereo not drawn) ?
LmPK inh: 3%; Shiga toxin inh: -6; Sm TGR block: 0%; TbPYK inhibitor: 1%; Cycloheximide cs: -6; Giardia FBPA inh: 0%

Results for Cc1ccccc1C(=O)Nc1ccc(S(=O)(=O)NCC2CCCO2)cc1 (stereo not drawn) ?
TbPYK inhibitor: -9%

Results for Cc1ccc(C)c(OCc2cc(C(=O)N3CC[C@@H]4CCCC[C@H]4C3)no2)c1 ?
LmPK inh: 2%; Shiga toxin inh: 105*; Sm TGR block: 12%; TbPYK inhibitor: -7%; Cycloheximide cs: 33*

What do the screens show for `COc1ccccc1NC(=O)Cn1c(=O)n(CCc2ccccc2)c(=O)c2c3c(sc21)CN(C(C)=O)CC3`?
Sm TGR block: 2%; TbPYK inhibitor: -4%

How did O=C(Nc1ccccc1N1CCN(C(=O)c2ccccc2)CC1)c1ccc([N+](=O)[O-])o1 do in these assays?
LmPK inh: 7%; Shiga toxin inh: 26; Sm TGR block: -29%; TbPYK inhibitor: 0%; Cycloheximide cs: 3; Giardia FBPA inh: 3%

How did O=S(=O)(c1ccccc1)c1nc(-c2ccco2)oc1NCc1cccnc1 do in these assays?
LmPK inh: 1%; Shiga toxin inh: 16; Sm TGR block: 25µM*; TbPYK inhibitor: -12%; Cycloheximide cs: 2; Giardia FBPA inh: 3%

What do the screens show for `Clc1ccc(C2=NN=C3COc4ccccc4N3C2)cc1`?
LmPK inh: 4%; Shiga toxin inh: 2; Sm TGR block: 3%; TbPYK inhibitor: 0%; Cycloheximide cs: -2; Giardia FBPA inh: 0%

Results for COc1ccc(Br)cc1CNC(=O)c1cc(=O)[nH]c2ccc(S(=O)(=O)N3CCCCC3C)cc12 (stereo not drawn) ?
Sm TGR block: 5%; TbPYK inhibitor: 1%

What do the screens show for `CN(Cc1ccccc1)C(=O)Cc1ccccc1`?
LmPK inh: -4%; Shiga toxin inh: -3; Sm TGR block: 2%; TbPYK inhibitor: -9%; Cycloheximide cs: -1; Giardia FBPA inh: 3%
